Reference: PubChem BioAssay AID651616 (The Scripps Research Institute Molecular Screening Center, 2012)
Out of some 5,600 compounds screened, about 4,400 (79%) were called active. So high a share suggests a set chosen from earlier hits. Only a sample is shown. A number with no mark means an inactive call. Rule as the data show it: active = inhibition above about 27%; inactive = the rest.

Molecular target: Fructose-bisphosphate aldolase (Mycobacterium tuberculosis (strain ATCC 25618 / H37Rv)) (UniProt P9WQA3)
Sequence (P9WQA3 whole entry, looked up): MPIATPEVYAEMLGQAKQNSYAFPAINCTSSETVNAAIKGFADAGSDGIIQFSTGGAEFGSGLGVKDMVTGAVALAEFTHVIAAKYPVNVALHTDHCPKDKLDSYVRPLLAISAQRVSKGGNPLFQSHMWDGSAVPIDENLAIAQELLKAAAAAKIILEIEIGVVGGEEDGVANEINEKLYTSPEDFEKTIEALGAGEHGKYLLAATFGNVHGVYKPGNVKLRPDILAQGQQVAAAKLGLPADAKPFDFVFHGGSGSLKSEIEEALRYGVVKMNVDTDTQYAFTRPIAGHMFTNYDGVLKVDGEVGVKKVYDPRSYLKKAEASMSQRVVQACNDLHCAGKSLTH
Assay: M. tuberculosis aldolase blockers, biochemical, fluorescence, strain H37Rv, confirmation (AID 651616);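 also: 0% = vehicle wells and 100% = reference inhibitor wells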
Details: purified M. tuberculosis FBA, fluorescence read-out, at 1 µM, stronger effect = higher value

Row | SMILES | inhibition
1 | CC1(C)Cc2c(C#N)c(SCc3nc4ccccc4[nH]3)nc(N3CCOCC3)c2CO1 | -3.68%
2 | Cc1ccc(-c2nc(C#N)c(NCCCn3ccnc3)o2)cc1 | 41.3% (active)
3 | Cc1ccc(S(=O)(=O)N2C[C@@H](C)[C@]3(C2)[C@H](O)[C@H](OC(=O)NCc2ccccc2)C[C@H]2C(=O)N(c4ccccc4)C(=O)[C@H]23)cc1 | 9.3%
4 | CCN(CC)CCCNC(=O)c1cc2c(=O)[nH]c3ccc(C)cc3c2s1 | 137% (active)
5 | COCCCNC(=S)N(CCN(C)C)Cc1cc2cc3c(cc2[nH]c1=O)OCCO3 | 43.2% (active)
6 | CC12CCC(C(=O)N3CCN(c4ncccn4)CC3)(c3nc4ccccc4nc31)C2(C)C (stereo not drawn) | 195% (active)
7 | COCCCn1c(CCC(=O)O)ccc1-c1ccc(F)cc1 | 46% (active)
8 | Cc1cc(C)cc(NC(=O)CSc2ccccc2)c1 | 86.7% (active)
9 | O=C(Nc1ccc2nccnc2c1)c1ccco1 | 692% [above what the read-out allows, likely interference] (active)
10 | CN(C)S(=O)(=O)c1ccc(N/C=C(\[N+](=O)[O-])S(=O)(=O)c2ccccc2)cc1 | 2.34%
11 | O=C(CCC(=O)N/N=C/c1ccc(Br)o1)N/N=C/c1ccc(Br)o1 | 110% (active)
12 | CC1=CC2=NC(=O)CC(C)(C(=O)N(CC(=O)NC(C)(C)C)Cc3ccccc3)N2C=C1 (stereo not drawn) | 4.13%
13 | CN(C)CCCNC(=O)c1ccc2[nH]c3ccccc3c2c1 | 103% (active)
14 | CCC(C)N(C(=O)COC(=O)C1C(C(=O)OC)=C(C)NC(C)=C1C(=O)OC)C1CCS(=O)(=O)C1 (stereo not drawn) | 172% (active)
15 | c1cc(-c2ccc3[nH]ccc3c2)n2ccnc2c1 | 79.6% (active)
16 | N#Cc1c(N2CCCCC2)nc(N)c2c(N)nc(SCC(=O)O)cc12 | 11.2%
17 | CS(=O)(=O)Nc1ccc(C2=NN(S(C)(=O)=O)C(c3cccs3)C2)cc1 (stereo not drawn) | 2.17%
18 | COc1cccc2sc3cc(NCC[C@@H]4CCCN4C)ccc3c(=O)c12 | 77.9% (active)
19 | CCSc1nnc(-c2cc3c(s2)-c2ccccc2CC3)o1 | 76.8% (active)
20 | CCCn1c(=O)c(-c2ccccc2)c(O)c2ccccc21 | 94.4% (active)
21 | Cc1ccc(-c2nc3ccccc3[nH]c2=O)cc1 | 74.3% (active)
22 | O=C(c1cc(-c2ccc(Cl)s2)nc2ccccc12)N1CCOCC1 | 111% (active)
23 | CCc1cc(=O)oc2cc(C)cc(OCC(=O)N3CCC[C@@H]3C(=O)O)c12 | 83.3% (active)
24 | Nc1ccccc1-c1nc2ccncc2[nH]1 | 3.13%

Row | SMILES | inhibition
25 | CCCCC(NS(=O)(=O)c1ccc(C)cc1)C(=O)Oc1ccc2c3c(c(=O)oc2c1)CCC3 (stereo not drawn) | 81.2% (active)
26 | Cc1c(CCC(=O)O)c(=O)oc2cc(OCc3ccc(Br)cc3)ccc12 | 4.1%
27 | CC(C)OCCCNc1ncnc2c1[nH]c1ccc(F)cc12 | 132% (active)
28 | CCOC(=O)c1[nH]c2ccc(OC)cc2c1NC(=O)N1CCOCC1 | 130% (active)
29 | CC(C)(C)NC(=O)COc1ccc(CNc2ccc3[nH]c(=O)[nH]c3c2)cc1 | 1.48%
30 | COCC(C)OC(=O)c1c(N)n(CCCN2CCOCC2)c2nc3ccccc3nc12 (stereo not drawn) | -0.37%
31 | CCOC(=O)NN1C(=O)c2ccccc2NC1c1cccc(O)c1 (stereo not drawn) | 136% (active)
32 | O=C1NC(c2cccc(Cl)c2)Nc2ccccc21 (stereo not drawn) | 102% (active)
33 | CCN(CC)c1ccc2cc(C(=O)O)c(=O)oc2c1 | 22.1%
34 | CCc1c(C)nc2cc(-c3cccs3)[nH]n2c1=O | 26.8%
35 | NC(=O)C1CCN(C(=O)COc2ccc3c4c(c(=O)oc3c2)CCC4)CC1 | -0.32%
36 | CCCn1nc2cc(C(=O)NCc3ccccc3)ccc2c1OCC | -3.79%
37 | COc1ccc2c3c(c(=O)oc2c1OCC(=O)C(C)(C)C)CCCC3 | 60.2% (active)
38 | CC(=O)c1sc2nc(SCC(=O)N3CCCCC3)[nH]c(=O)c2c1C | 76.2% (active)
39 | CCOC(=O)c1c(-c2ccccc2)oc2ccc(OCC(=O)NN)cc12 | 108% (active)
40 | CCc1cc(=O)oc2c(C)c(OCC(=O)N3CC[C@@]4(O)CCCC[C@H]4C3)ccc12 | 130% (active)
41 | CCOc1c2ccc(C(=O)NCc3ccc(OC(F)(F)F)cc3)cc2nn1C | 106% (active)
42 | COC(=O)COc1cc(C)cc2oc(=O)c3c(c12)CCCC3 | 124% (active)
43 | CCOc1c2ccc(C(=O)NC3CCCc4ccccc43)cc2nn1CC (stereo not drawn) | 21.6%
44 | Cc1cccc2c1-c1sc(C(=O)NCCCN3CCc4ccccc4C3)cc1CO2 | 0.47%
45 | COc1ccccc1-c1oc2ccccc2c1C#CCCCCO | 170% (active)
46 | Cc1nn(-c2ccccc2)nc1C(=O)OCC(=O)N1CCCCC1C (stereo not drawn) | -2.48%
47 | COc1ccc2sc(-c3ccc(N(C)C)cc3)c(-c3ccc4cc[nH]c4c3)c2c1 | 59.8% (active)
48 | O=C(NCCc1ccccc1)c1ccc2c(c1)N(Cc1ccccc1)CCS2 | 42.5% (active)

Row | SMILES | inhibition
49 | COCc1cc(=O)n2[nH]c(C)c(-c3ccccc3)c2n1 | 50.6% (active)
50 | CCOc1ccccc1C1CC(c2ccccc2)Nc2nc(N)nn21 (stereo not drawn) | 185% (active)
51 | CN1C(=O)c2ccc(NC(=O)C3CCCCC3)cc2C1=O | 2.86%
52 | CCCc1nc2oc3c(=O)[nH]cnc3c2c2c1COC(C)(C)C2 | 108% (active)
53 | CN1c2ccc(C=O)c3c(C=O)ccc(c23)N(C)C1(C)C | 21.7%
54 | Cn1nc(-c2ccc(Cl)cc2)c2cc(C(=O)NCc3ccco3)sc21 | 47.8% (active)
55 | COc1nc(N=C(N)N)nc2c(C)cccc12 | 108% (active)
56 | CCOc1ccc2nc(NCCNS(=O)(=O)c3ccccc3)c(C#N)cc2c1 | 19.6%
57 | Cc1cc(C)c2c(n1)nn1c(-n3ccnc3)cc(C)nc21 | -3.81%
58 | Cc1c(OC(C)C(=O)N[C@@H](Cc2ccccc2)C(=O)O)ccc2c3c(c(=O)oc12)CCCC3 (stereo partly drawn) | 5.53%
59 | Cc1cccc(NC(=O)c2sc3nc(N4CCOCC4)c4c(c3c2N)CCCC4)c1 | 108% (active)
60 | O=C(NCCN1CCOCC1)c1cc(-c2cccs2)nc2ccccc12 | 8.64%
61 | c1ccc2c(NC3C4CC5CC(C4)CC3C5)nc(N3CCOCC3)nc2c1 (stereo not drawn) | 134% (active)
62 | COc1ccc(-n2cc(CN(C)Cc3n[nH]c(=O)[nH]3)c(-c3cccc(F)c3)n2)cc1 | 44.3% (active)
63 | O=c1oc2ccccc2cc1-c1cn(-c2ccccc2)c(=S)[nH]1 | 17.6%
64 | Cc1cnc(C(=O)OCC(=O)N2CCc3ccccc32)cn1 | 108% (active)
65 | COCc1cc(=O)[nH]c2cc(NC(=O)C(F)(F)F)c(C)cc12 | 73% (active)
66 | CCCCN(CCCC)CC(O)Cn1c2ccccc2c(=O)c2ccccc21 (stereo not drawn) | 113% (active)
67 | CC(OC(=O)c1ccccc1NCCO)C(=O)Nc1ccnn1C(C)C (stereo not drawn) | 81.6% (active)
68 | C=CCn1c(N)c(C(=O)OCC(C)C)c2nc3ccccc3nc21 | 73.3% (active)
69 | COc1cc(OC)cc(C(=O)Nc2ccc(-c3nc4ccccc4o3)c(O)c2)c1 | 148% (active)
70 | CN1C(=O)c2ccc(NC(=O)c3c(F)c(F)c(F)c(F)c3F)cc2C1=O | 822% [above what the read-out allows, likely interference] (active)
71 | CN(C(=O)c1ccccn1)c1nnc(-c2ccccn2)s1 | 618% [above what the read-out allows, likely interference] (active)
72 | CCOC(=O)Cn1c(=O)n(Cc2ccc(OC)cc2)c(=O)c2cccnc21 | 852% [above what the read-out allows, likely interference] (active)

Row | SMILES | inhibition
73 | CCCCn1c(-c2cccc(C)c2)nc2cc3[nH]c(=O)c(C(C)C)nc3cc21 | 34.1% (active)
74 | COc1ccc(C2CC(c3cccs3)=NN2c2ccc(F)cc2)cc1OC (stereo not drawn) | 101% (active)
75 | CC1(C(=O)NCc2ccco2)Cc2c(-c3ccc4c(c3)OCO4)ccnc2O1 (stereo not drawn) | 7.76%
76 | COc1ccc(-c2cn3ccc(C)cc3n2)cc1 | 4.46%
77 | COCCNc1cc(-c2ccccc2)nc2cc(-c3cccc(F)c3)nn12 | 133% (active)
78 | Cc1nn(C)c(Oc2ccccc2)c1CCNS(=O)(=O)c1ccc(F)cc1 | 157% (active)
79 | Cc1ccc(NC(=O)CN(C)C(=O)COC(=O)c2nccnc2N)cc1 | 4.29%
80 | N#Cc1c(N)n(CCOC(=O)c2ccc(Cl)cc2)c2nc3ccccc3nc12 | 40.4% (active)
81 | COc1ccc2oc(=O)c(C(=O)NCc3ccccn3)cc2c1 | 10.3%
82 | Cc1nc(NCCN)c(C#N)c2c1COC(C)(C)C2 | 88.6% (active)
83 | COc1cccc(NC(=O)CN(C)C(=O)/C=C/c2cc(OC)ccc2OC)c1 | 105% (active)
84 | Cc1ccc(Cn2c(C)nc3c(c2=O)c2nc4ccccc4nc2n3Cc2ccco2)cc1 | 55% (active)
85 | CCOC(=O)N1CCC(NC(=O)c2cnn3ccccc23)CC1 | 42.5% (active)
86 | COC(=O)c1cc(-c2cccs2)nc2ccccc12 | 136% (active)
87 | Oc1ccc(Br)cc1C=Nc1ccc2[nH]ncc2c1 | 79.1% (active)
88 | CCOC(=O)c1c(-c2ccccc2)oc2ccc(OCC(N)=O)cc12 | 148% (active)
89 | Brc1cnc2ccccc2c1N1CCCCC1 | 83.3% (active)
90 | CC(=O)Nc1ccc(-c2nc3ccccc3o2)cc1 | 8.14%
91 | CCCNC(=O)c1c(N)n(-c2ccc(S(N)(=O)=O)cc2)c2nc3ccccc3nc12 | 25.9%
92 | CCOC(=O)CSc1nc2c(c(=O)n(Cc3ccccc3Cl)c(=O)n2C)n1C | 48.6% (active)
93 | O=C(O)Cc1sc(-c2ccc(C(=O)O)cc2)nc1-c1ccccc1 | -7.84%
